Rows were chosen to be rich in hits. Some 5.7% of all compounds tested hit in one or more screens of this group.
D3 ag: activates the human D3 dopamine receptor. P35462. D3R DiscoveRx beta-arrestin cells, luminescence, 90 min. max activation, %. 410,000 compounds, 0.58% hits. AID 652048; in the data active means max activation above about 30%; further: 0% is about no effect
Target sequence (P35462 whole entry, looked up): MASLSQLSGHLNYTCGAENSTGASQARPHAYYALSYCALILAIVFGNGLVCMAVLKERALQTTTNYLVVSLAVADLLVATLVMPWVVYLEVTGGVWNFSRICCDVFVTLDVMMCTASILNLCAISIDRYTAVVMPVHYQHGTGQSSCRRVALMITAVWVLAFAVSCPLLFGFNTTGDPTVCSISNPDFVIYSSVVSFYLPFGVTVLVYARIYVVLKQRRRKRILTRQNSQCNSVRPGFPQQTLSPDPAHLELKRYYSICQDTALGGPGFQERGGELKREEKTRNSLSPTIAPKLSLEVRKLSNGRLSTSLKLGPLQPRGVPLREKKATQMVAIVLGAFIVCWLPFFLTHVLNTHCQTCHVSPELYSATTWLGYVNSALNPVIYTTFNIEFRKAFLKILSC
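Agonist mode: compounds and dopamine controls were applied to plated cells for 90 min at 37 degrees C after an overnight attachment at 1500 cells/well. Luminescent read-out followed 30 - 60 minutes at room temperature with DiscoveRx detection reagent.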
GLP1R cytotox: cytotoxic in the GLP-1 receptor inverse agonist counter-screen; Potency, µM (top dose mostly 38.3 µM), without a hit: at the top dose activity change, negative = inhibition, most hits filed as inhibitors; AID 624418; 410,000 compounds, 0.13% hits; HEK293 cAMP-luciferase reporter cells, luminescence, 24 h;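 further: loss of luciferase light is scored as toxicity; potency means the concentration at half of the fitted maximal effect; on the % scale 0 is the no-effect control and ±100 the full control effect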
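Here, cytotoxicity is scored as loss of luminescence. The MLSMR collection was tested on cells seeded in medium containing 10% Nu serum, with a 24 hr compound exposure preceded by 12 hours of culture.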
ClpP mod: qHTS Assay for Activators of ClpP; purified B. subtilis ClpP, FRET peptide cleavage, 20 min; 340,000 compounds, 1.9% hits; ATP-dependent Clp protease proteolytic subunit (Bacillus subtilis (strain 168)), P80244; Potency, µM (top dose mostly 57.5 µM), inactives show top-dose activity change, negative = active; AID 651965, 2013; active means well fitted falling curve with a large enough effect; inconclusive means small, poorly fitted or top-dose-only effect; inactive means no such curve, though single readings can be large or run the other way; further: potency means the concentration at half of the fitted maximal effect; the source files actives as falling curves though it sought activators and does not explain the sign; nearly all actives have a fitted effect of over 65% in size
Target sequence (P80244 whole entry, looked up): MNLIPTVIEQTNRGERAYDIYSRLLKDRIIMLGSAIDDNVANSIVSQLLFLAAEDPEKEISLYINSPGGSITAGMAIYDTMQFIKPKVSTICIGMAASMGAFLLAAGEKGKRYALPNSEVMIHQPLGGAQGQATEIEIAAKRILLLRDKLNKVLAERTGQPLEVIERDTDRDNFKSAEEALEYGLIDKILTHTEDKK
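Buffer: 100 mM Tris/HCl pH8, 100 mM KCl, 0.05% low protease BSA, 2.5% glycerol, 0.01% Tween-20. ClpP 10 microg/mL final; 20 min RT; delta FRET normalized to ADEP and DMSO controls.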
GLP-1R inv ag: inverse agonists of human GLP-1 receptor; 410,000 compounds, 1.6% hits; Potency, µM (series often up to 38.3 µM), without a hit: top-dose activity change, negative = inhibition, actives largely listed as inhibitors; HEK293 GLP-1R CRE-luciferase, luminescence, 24 h; GLP-1R form is constitutively active; P43220; further: potency means the concentration at half of the fitted maximal effect; on the % scale 0 is the no-effect control and ±100 the full control effect; nearly all actives have a fitted effect of over 55% in size
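Constitutively active GLP-1R drives a cAMP-responsive luciferase in stably transfected HEK293 cells; test compounds are added after overnight (12 h) attachment and left 24 hr, and signal loss in luminescence marks inhibition.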
DRD3 antagonist: blocks the human D3 dopamine receptor. P35462. D3R cells, DiscoveRx beta-arrestin luminescence, antagonist mode; stronger effect = lower value. max response, negative = inhibition, %. 360,000 compounds, 2.5% hits; in the data active means max response below about -50%; inconclusive means no clear call, values can overlap the other calls; further: on the % scale 0 is the no-effect control and ±100 the full control effect
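Cells expressing the human receptor were seeded at 1500 cells/well, incubated overnight at 37 degrees C in 5% CO2, then exposed to library compounds with dopamine controls for 90 minutes at 37 degrees C before luminescent detection.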
GLP-1R agonist: activates the human GLP-1 receptor; P43220; HEK293 GLP-1R CRE-luciferase, luminescence, 4-6 h; cells express a hypersensitive GLP-1R form; Potency, µM (doses to about 45.6 µM), for inactives: at the highest dose activation, actives largely listed as activators; 380,000 compounds, 0.007% hits; AID 624172; further: potency means the concentration at half of the fitted maximal effect; % of control where 0% means no effect
* hit, by the source's call; ? = inconclusive; . = no result shown; [ ] = another dose, or the depositor's remark. Unless noted, the call rests on the fitted dose curve; in most records, active means well fitted curve in the direction sought with a large enough effect; inconclusive means small, poorly fitted or top-dose-only effect, or another doubt; inactive means no such curve, though single readings can be large; an effect the other way counts as inactive or inconclusive.

SMILES	D3 ag	GLP1R cytotox	ClpP mod	GLP-1R inv ag	DRD3 antagonist	GLP-1R agonist
CCOc1ccc2nc(N3CCCCCC3)sc2c1	13	2%	0%	-28%	-8	9%
O=C(CN1CCOCC1)N1N=C(c2cccs2)CC1c1cccs1 (stereo unspecified)	-1	-2%	.	7%	8	0%
CC(=O)Nc1ccc(N2CCC(C)CC2)c([N+](=O)[O-])c1	7	-16%	.	4%	-8	18%
COc1cccc(CNCc2ccc(OC)cc2OC)c1	-4	-17%	0%	-9%	-5	6%
CCN(CC)S(=O)(=O)c1ccc2c(c1)N(CC(=O)NCCc1ccc(OC)c(OC)c1)C(=O)CO2	-16	-10%	5%	14%	.	.
O=S(=O)(CCNCc1ccccc1)NC1CCCCC1	-41	-4%	2%	-5%	-50*	-1%
Cc1cc2c(cc1C)C(c1ccccc1OC(C)C)CC(=O)N2 (stereo unspecified)	2	-22%	.	10µM*	24	3%
CCN(CC)CC(=O)Nc1sc(C)cc1C(=O)c1ccc(C)cc1	1	-1%	1%	10µM*	-6	2%
Cc1ccc(C(c2c(NC(=O)c3ccco3)sc(C)c2C)N2CCOCC2)cc1 (stereo unspecified)	3	4%	-6%	-15%	-14	5%
Cn1c(=O)cc(SCC(=O)NCCCN2CCOCC2)c2ccccc21	-5	21%	-28%	58%	-5	5%
Cc1cc(Cl)cc(Cl)c1OCCOCCN(C)C	-4	0%	1%	11µM*	-6	-14%
Nc1c(Cl)cc(-c2[nH]c3cc(C(=O)NCCO)ccc3c(=O)c2O)cc1Cl	35*	6%	-16%	16%	32	0%
COc1ccc(C)cc1NC(=O)CCN1CCN(c2ccccc2F)CC1	34*	-11%	1%	?	?	12%
CC(=O)c1cccc(NC(=O)C(CC(C)C)NS(=O)(=O)c2ccc3c(c2)CCN3C(C)=O)c1 (stereo unspecified)	-4	15%	-4%	13%	.	.
CC(NC(=O)c1ccco1)C12CC3CC(CC(C3)C1)C2 (stereo unspecified)	-11	1%	3%	10µM*	-8	-2%
O=[N+]([O-])c1ccc(C(O)C23CN4CN(CN(C4)C2)C3)cc1 (stereo unspecified)	5	17%	-2%	2%	-69*	3%
Cc1nn(C(CC(=O)O)C(=O)O)c(C)c1Br (stereo unspecified)	42*	2%	-8%	9%	-22	-1%
CCc1c(C)sc2nc(C(C)C)nc(SCC(=O)N3CCc4ccccc4C3)c12	50*	-13%	-3%	0%	58	0%
O=C(O)CCC(C(=O)O)n1c(O)c(C2=c3ccccc3=NC2=O)sc1=S (stereo unspecified)	-9	-7%	-1%	?	-103*	-2%
CCN(Cc1ccccc1)c1cc2c(c3c1ccn3C)C1CCC2C1 (stereo unspecified)	-13	4%	-29%	-22%	-55*	7%
O=C1Nc2cc(C(=O)NCCN3CCCCCC3)ccc2S/C1=C\c1ccccc1	-4	-16%	3%	?	-27	22%
Cc1ccc(NC(=O)C(=O)NCCc2sc(-c3ccc(Cl)cc3)nc2C)cc1C	2	3%	-10%	8%	.	.
COc1ccc(F)cc1-c1cc(NC=O)c2ncc(-c3cccc(C(=O)N(C)C)c3)n2c1	52*	-26%	-20%	?	?	21%
CCN(CC)CCNC(=O)c1c2c(nc3ccccc13)C(=O)N(C1CCCCC1)C2	0	5%	28µM*	-11%	.	.
O=C(CSc1ccc(-c2nc3ccccc3[nH]2)cn1)Nc1ccc2c(c1)OCCO2	2	-25%	25µM*	20%	16	9%
SMILES	D3 ag	GLP1R cytotox	ClpP mod	GLP-1R inv ag	DRD3 antagonist	GLP-1R agonist
N/C(CC(=O)NC1CCCCC1)=N\OCC(=O)Nc1ccc(Cl)c(Cl)c1	0	6%	.	22µM*	-3	10%
CCOC(=O)c1sc2nc(N3CCOCC3)c3c(c2c1N)CCN(Cc1ccccc1)C3	-4	18%	25µM*	-7%	-26	0%
COc1cc(OC)c(N(C)C(=O)Nc2cn(CC(C)C)c(=O)c3ccccc23)cc1Cl	-1	-2%	4%	-17%	.	11%
N#Cc1c(F)cccc1N1CCN(Cc2ccc3c(c2)OCO3)CC1	-31	-12%	.	11µM*	-91*	15%
COc1ccc(-c2ccc3oc(-c4ccc(OC)cc4)c(C#CCO)c3c2)cc1	58*	?	4%	?	111	-1%
CCCNC(=O)C1CCN(S(=O)(=O)c2ccc3c(c2)CCCN3C(C)=O)CC1	9	20%	0%	11%	.	.
COCCNC(=O)[C@@H]1CSC2c3ccccc3C(=O)N21 (stereo partly specified)	-8	4%	32µM*	18%	-7	0%
CCOC(=O)c1sc(NC(=O)C(C)Sc2nc(-c3ccccc3)cc(C(F)(F)F)n2)c(C(=O)OC)c1C (stereo unspecified)	-17	0%	-2%	1%	.	-2%
S=c1[nH]nc(-c2cccnc2)n1/N=C/c1ccco1	-12	14%	0%	11%	-50*	-1%
Cc1cc(C)cc(NC(=S)N(CCCN2CCN(C)CC2)Cc2cccs2)c1	-9	11%	.	3%	5	2%
Cc1cccc(N2CCN(C(=O)c3ccc4[nH]c(C)c(C)c4c3)CC2)c1C	-6	-16%	-2%	2.5µM*	-7	11%
Cc1ccccc1NS(=O)(=O)c1ccc(C(=O)NCC(c2ccccc2)N(C)C)cc1 (stereo unspecified)	-11	-1%	2%	?	?	1%
N#Cc1cc(C(=O)c2cc(Br)ccc2O)cn(C2CC2)c1=O	-3	-6%	28%	-7%	-24	-9%
C=C1OC(CO)(n2cnc3c(N)ncnc32)C(O)C1O (stereo unspecified)	.	.	-1%	.	.	.
CC(C)c1ccc(OCC(=O)Nc2c(C(=O)c3ccc(F)cc3)oc3ccccc23)cc1	5	17%	-14%	5%	.	.
COc1ccc2c(C(=S)N(C)CC(=O)O)cccc2c1C(F)(F)F	.	.	.	.	.	-4%

Screening results as filed in PubChem.
